# Measured values taken from PubChem BioAssay AID1508600 (Functional Genomics Laboratory (NCATS/FGL), 2020).
# About 3,700 (7%) of roughly 53,000 sequences were called active. Only a selection was taken, and actives are over-represented in it overall. A number with no mark means an inactive call.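 The calls were made as follows: active = gene knockdowns whose robust z-score for IL-1 alpha signal is at least 2 or at most -2, so actives lie on both sides; inactive = the rest.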
# Experiment: Components of the Cytosolic LPS Sensing Pathway: Gene Identification via Genome-wide siRNA Screen;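 also: robust z of the log signal after scaling to non-targeting control siRNA wells of the plate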
# Conditions: RAW264.7 macrophages, IL-1a HTRF, actives lie on both sides, screened at 100 nM (by protocol), cells primed 5 h with Pam3CSK4 first
# Outline: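 Knockdown: 100 nM siRNA, 48h, RAW264.7. Stimulation: Pam3CSK4 5 h, then LipidA via TransIT-TKO 24 h. Output: supernatant IL-1a HTRF, negative-control-normalized, log robust z-score; viability by CellTiter-Glo.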
row,Sequence,z-score
1,GGGCUUCAUCAACUAUCUUTT against Spint1,1.03
2,GCCACUAAGAAUCAGACAUTT against Ryr1,-0.382
3,GGUAGCGAUGUUUUCUUAUTT against Nt5dc3,1.66
4,GGUUGGUAGGCUUUGGUGUTT against Notum,0.657
5,CCCUGAGAAGGAUGCGAAATT against Mgat4b,0.44
6,GGAAGUUAUUGCCAGCGAGTT against Fbxo5,-0.418
7,GGAGAGAAAGAAUUUCAUCTT against Chordc1,0.185
8,GGCUUGAUUGCAUCUUUAUTT against Ebpl,-0.765
9,CGCAUGCCUGUAAAAUAAATT against 2310057M21Rik,-1.37
10,CCUAGAUUCUCCAAACUAATT against D630029K05Rik,-0.238
11,CCGUGGGAUUUAAGAUAUCTT against Rab34,-0.931
12,GGCCUACCACCUUCAGAAGTT against Rpl37,2.01 (active)
13,GGACAAGGCUGCUACUUCATT against Pou6f2,1.74
14,GCUCUCACCUUCAUUUGAATT against Tmem174,-1.37
15,GGUAAACUCAAGUUUUCAGTT against Inpp5j,2.36 (active)
16,GGUACAAAUGCAUUGAGAGTT against Fcamr,-1.3
17,GGAUCCUGAACGAAAAAGGTT against Med19,-0.0986
18,GCAGACAGAGUUUUAACGUTT against Fancl,-0.381
19,CCAGAUGCUCGAUUCAGUGTT against Crim1,-0.44
20,GCACCGUGUCGUUGACUUGTT against Trim56,0.566
21,GGAUGAAGUUCUUUUUCAATT against Pdcd11,2.28 (active)
22,GGACCAUCUCUUUGAUUGGTT against Olfr424,-1.12
23,CGAGAUCGAGUACUCAACUTT against Vps39,-2.96 (active)

row,Sequence,z-score
1,GGCUGGAUACUCAGUGCUATT against Abhd16b,6.41 (active)
2,GGAAUCAUAUCAGAAACUATT against Pde4b,-0.475
3,GGAAAAGAAAAUCGAGACCTT against Ubap2l,0.776
4,GCGAUAUGACAGACUCUUCTT against Csrnp1,1.79
5,GCUUUGGAUAGUAGACAGCTT against BC055324,0.199
6,GGUGGUAUCACCUCUAUCATT against Cfap52,-2.49 (active)
7,GGUGUUUGUGACUCUGGGUTT against Mc4r,2.77 (active)
8,GGUGUCUGAGUAAUUCUGGTT against Zscan5b,-1.55
9,GCCAAGAAACAAUACUCAUTT against Olfr1352,0.694
10,GGAAAAUUGAUAGCAAGCUTT against Fbxw15,1.9
11,GGAGACAACCUGUACUCAGTT against Zfp352,-3.18 (active)
12,CGUGCUAGUGACCAUUUACTT against Limch1,0.625
13,GGUUGAAGGCCAAUUCAAATT against Lrrc10,2.94 (active)
14,GGACAUGAAGAUCAAGUCCTT against Rps2,-0.109
15,CCUGUCGUUCCUCCUUACATT against Sec11a,-1.29
16,CCUUCGUAGCCUGUAUCAUTT against Myadm,-0.173
17,GGAGUGAAGGCCAGCUGAATT against Son,-0.848
18,GGUAAAAUGAUCCUUAGAATT against Pcdh15,0.145
19,GCACUUAUACUACUUAGUUTT against Abca8a,2.4 (active)
20,GGGUAAGCCAAGAAGAAGUTT against Rgs4,-1.01
21,GCUAAGAUUGUCAUGAUGUTT against Bambi,-1.02
22,GGGACAACAUUCAAAGGUCTT against Hdgfl1,-0.322
23,GCCCUAUCUACCAUAACACTT against Dok3,-2.11 (active)

row,Sequence,z-score
1,CCAUUUAUGGGUUUUCUCUTT against Taar7b,0.12
2,CCUAAAUCCUGCUAGGCGUTT against Cbln1,-1.03
3,CCCACCGAGACACCAUCUUTT against Syne4,-1.78
4,GGCCCUGUUGCUAUGUGUUTT against Map1s,2.06 (active)
5,GGCCUAAACCCUUUCAUCUTT against V1rb6,-0.0202
6,GGGAUGUGAGGGAAUUAACTT against B4galt3,-1.03
7,GGAGAGACGUAAGAGGCGATT against Zrsr2,0.0858
8,GCAACGACUCUAAUGACUUTT against Slc38a1,-0.515
9,GGGAUUUUCAGGGAGAUUUTT against Plekho1,1.46
10,CCCGUUCAAGCAAUUACAUTT against G2e3,-1.05
11,GCCGGAGUGCACAAUCAAATT against Rarres2,0.908
12,CGAGUUUGACCGGACCAUCTT against Ssna1,2.44 (active)
13,GCAGGAACGUGAGGACCAUTT against Snip1,0.842
14,GGCUUUUUAGGAAACUAUATT against Olfr361,2.12 (active)
15,GGCACAGUUCCUCAGUAUGTT against Hspbap1,1.76
16,GGAAAGAUGUGGUCCAGCUTT against Sirt3,0.373
17,GCCUAUGAUAAGUCUGUGUTT against Ifitm10,-2.25 (active)
18,GGUACUGGAAGAGGAGGUATT against Ppil3,-0.507
19,GCCUCUAUCUGUACUCUGGTT against Pdk2,-0.944
20,CCAGUUUAUCACAUAACCUTT against Wasl,-0.928
21,GGAUCUUGAAGACCAAAAATT against Kazn,-2.14 (active)
22,GCAAAGACAAUCUUUAAGGTT against Pde4d,-0.747
23,GGGUAUGACCGGUAUUACATT against Atp5j2,0.213
